From PubChem BioAssay
In the library only some 10% were active in any assay of this set; here they are far more common.
G9a inh – G9a (human) methyltransferase inhibition | Q96KQ7 | G9a H3K9 monomethylation, AlphaScreen, 2 h | Potency, µM (doses to about 102 µM), for the others: at the top dose activity, negative = inhibition, most hits filed as inhibitors | actives 8.8% (n = 350,000); note: % is set by controls: 0 for no effect and ±100 for the full control effect; nearly all actives have a fitted effect of over 75% in size
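Enzyme 20 nM + cpd, 15 min RT; add b-H3K9 pep 500 nM / SAM 20 uM; 2 h RT; anti-H3K9me1 Ab 0.5 ug/mL + SA donor / anti-rabbit acceptor beads 20 ug/mL each, 10 min; AlphaScreen read.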
HP1b chromo inh – blocks HP1-beta chromodomain binding to methylated histone tails | AID 540317 | AlphaScreen HP1-beta / biotin-H3K9me3 peptide binding | P83916 | actives 0.56% (n = 390,000) | Potency, µM (top dose mostly 114 µM), for the others: top-dose activity change, negative = inhibition, most hits filed as inhibitors; note: nearly all actives have a fitted effect of over 70% in size
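AlphaScreen: HP1-beta (50 nM) preformed 30 min with biotin-H3(1-18)K9me3 peptide (50 nM) in PBS pH 7.4, 0.01% Tween-20. Compound added for 30 min at RT, then streptavidin donor/nickel chelate acceptor beads (10 ug/mL) for 30 min.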
BAZ2B inh – blocks human BAZ2B. Q9UIF8. AlphaScreen BAZ2B-H3K14Ac peptide displacement. Potency, µM (highest dose often 114 µM), for inactives: top-dose activity change, negative = inhibition, actives largely listed as inhibitors. actives 4.4% (n = 360,000); note: % is set by controls: 0 for no effect and ±100 for the full control effect; nearly all actives have a fitted effect of over 60% in size
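AlphaScreen luminescence quantifies BAZ2B engagement of H3K14Ac peptide; the protein and biotinylated peptide are both at 50 nM final, buffer PBS pH 7.4 with 0.01% Tween-20, all steps at room temperature.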
JMJD2A Tudor inh – blocks the human JMJD2A Tudor domain; AlphaScreen JMJD2A-Tudor / H3K4me3 peptide binding; Potency, µM (series often up to 114 µM), inactives show at the top dose activity change, negative = inhibition, actives largely listed as inhibitors; O75164; actives 4.4% (n = 390,000); note: % is set by controls: 0 for no effect and ±100 for the full control effect; nearly all actives have a fitted effect of over 50% in size
L3MBTL1 inh – L3MBTL1 (human) inhibition. Q9Y468. AlphaScreen L3MBTL1–H3K9me1 peptide binding. Potency, µM (doses to about 57.1 µM), inactives show top-dose activity, negative = inhibition, most hits filed as inhibitors. actives 0.66% (n = 230,000). AID 485360; note: % is set by controls: 0 for no effect and ±100 for the full control effect; nearly all actives have a fitted effect of over 60% in size
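L3MBTL1 50 nM + b-AHA-H3(1-15)K9me1 75 nM, 30 min RT; compound added, 30 min RT; streptavidin donor/Ni-chelate acceptor beads 10 ug/mL each final, 30 min RT dark; AlphaScreen read.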
GLS inh – blocks human kidney-isoform glutaminase activity; AID 624170; actives 0.21% (n = 410,000); Potency, µM (highest dose often 45.5 µM), inactives show top-dose activity change, negative = inhibition, actives largely listed as inhibitors; GLS enzymatic activity, qHTS titration; note: % is set by controls: 0 for no effect and ±100 for the full control effect
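Read-out is an Amplex red fluorescence increase coupled through glutamate oxidase and HRP, measured before and after 30 min room-temperature incubation. hKGA is in 45 mM KH2PO4 (pH 8.2) with 0.02% Tween-20; glutamine added as 1mM solution.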
An asterisk follows results filed as active; ? = inconclusive; · = not tested or not shown; [ ] = remark or other dose. Calls come from the whole dose curve; as a rule, active = well fitted curve in the direction sought with a large enough effect; inconclusive = small, poorly fitted or top-dose-only effect, or another doubt; inactive = no such curve, though single readings can be large; an effect the other way counts as inactive or inconclusive. Potency is the fitted concentration of half-maximal effect.

SMILES	G9a inh	HP1b chromo inh	BAZ2B inh	JMJD2A Tudor inh	L3MBTL1 inh	GLS inh
COCCNC(=O)Cn1cc(C(=S)N2CCOCC2)c2ccccc21	35µM*	-13%	-25%	-6%	1%	-10%
N=c1n(CC(=O)c2ccc([N+](=O)[O-])cc2)c2ccccc2n1Cc1ccc(Cl)cc1	?	3%	-30%	-29%	13%	-5%
Cc1cc(Nc2ccc(C)c(Cl)c2)n2nc(Cc3ccccc3)nc2n1	21%[59 µM]	40%	-21%	-25%	·	-3%
CCc1nn(CC(=O)NCCCOC)c(=O)c2cc3occc3n12	8%[59 µM]	6%	-2%	5%	·	-15%
O=C(Oc1c(CN2CCOCC2)cc(Cl)c2cccnc12)c1cccs1	26%	25%	·	?	-85%	-9%
Cc1ccccc1NC(=O)c1sc2nc(N3CCOCC3)c3c(c2c1N)CC(C)(C)OC3	?	46%	-6%	-4%	·	-20%
CCN(CC)c1ccc(NC(=O)COC(=O)COc2ccccc2[N+](=O)[O-])cc1	7.1µM*	-66%	45µM*	32µM*	-21%	21%
Clc1ccc2c(c1)C(N1CCNCC1)Cc1ccccc1S2 (stereo unspecified)	?	-11%	-10%	?	-7%	7%
COC(=O)C(C(=O)OC)C(c1ccccc1)C(C(=O)c1ccccc1)[N+](=O)[O-] (stereo unspecified)	50µM*	27%	-13%	-20%	4%	4%
CC(C)n1nc(C(=O)NNC(=O)c2ccncc2)c2ccccc2c1=O	?	37%	?	-5%	6%	-1%
COC(=O)c1ccc(NC(=O)CC2Nc3cc(C)c(C)cc3NC2=O)cc1 (stereo unspecified)	-11%[59 µM]	6%	-2%	-11%	·	6%
CSCC[C@H](NS(=O)(=O)c1ccc(C(C)=O)cc1)c1nnc2ccccn12	45µM*	46%	56µM*	0%	·	-12%
O=C(/C=C/c1cn(CC(O)CN2CCCCCC2)c2ccccc12)c1ccc(Br)cc1 (stereo unspecified)	-43%[59 µM]	1%	?	?	·	-7%
COc1cc(CNCc2ccc(SC)cc2)cc(OC)c1	22µM*	?	?	1.4µM*	-8%	2%
Cc1c([C@H]2[C@@H](CC#N)C2(C)C)c2ccccc2n1C	5%[12.7 µM]	?	22µM*	?	-24%	16%
O=C(O)CSc1cc(C(=O)c2cc(F)ccc2O)cn2c(=O)c3c(-c4ccccc4)csc3nc12	50µM*	0%[57 µM]	56µM*	56µM*	?	9%
O=C(O)c1nccnc1C(=O)Nc1ccc(Cl)cn1	45µM*	7%[57 µM]	?	?	·	6%
COc1ccc(-n2c(C)nc3cc(C(=O)NC4CCCC4)ccc32)cc1	-19%[59 µM]	-2%	-8%	7%	·	4%
CC(C)(C)c1ccc(OCCNC(=S)Nc2ccccc2)cc1	57%[12.7 µM]	27%	-11%	-16%	-14%	-13%
COc1ccc(NC2CCCN(C(=O)CCc3ccccc3F)C2)cc1 (stereo unspecified)	50µM*	6%	-36%[57.1 µM]	?	·	-6%
CC(C(=O)Nc1ccc(Cl)cc1Cl)N1C(=O)NC2(CCCCCCC2)C1=O (stereo unspecified)	7%[12.7 µM]	33%	9%	2%	4%	-2%
CCCCS(=O)c1c(O)c2ccccc2[nH]c1=O (stereo unspecified)	32µM*	29%	-7%	-13%	5%	14%
O=C(OCC(=O)N1CCc2ccccc2C1)c1ccc(N2CCOCC2)c([N+](=O)[O-])c1	40µM*	-1%	-35%	-28%	-5%	0%
CC1CCC2(CC1)NC(=O)N(CC(=O)c1cn(CCC#N)c3ccccc13)C2=O (stereo unspecified)	25%	37%	16%	-7%	-5%	-6%
COc1ccc(N2CCN(C(=O)CSc3nnc4n3C(C)(C)Cc3ccccc3-4)CC2)cc1	?	-2%	?	-32%	0%	4%
CCc1ccc2nc(N(CCN(C)C)C(=O)c3ccc4ncsc4c3)sc2c1	10µM*	?	?	50µM*	·	9%
